# Laboratory results: PubChem BioAssay AID602346 (Broad Institute, 2012)
# Among all 340,000 compounds or so, about 1,200 (0.35%) were called active. The sample as a whole holds a higher share of actives than the screen did. Unmarked numbers belong to inactive results. Rule as the data show it: active = inhibition above about 50% (passing the limit was not always enough); inconclusive = no clear call, values can overlap the other calls; inactive = below about 31%.
# Assay: blockers of Vif multimerization in cells – imaging, HEK293T, single point, primary screen (AID 602346)
# Conditions: Vif self-association by quenched fluorescence, 24 h, at 7.49 µM, active compounds read high
row,SMILES,inhibition
1,COCOCCn1cc(CN2CCS(=O)(=O)N(Cc3ccc(-c4ccc(OC)cc4)cc3)C(CC(C)C)C2=O)nn1 (stereo not given),1.43%
2,CCc1ccc(OCC(=O)NCC(c2ccc(Cl)cc2)N2CCCCC2)cc1 (stereo not given),58.2% (active)
3,CCCNC(=O)C1(C)CCN(Cc2ccc(Cl)c(Cl)c2)C1 (stereo not given),3.78%
4,O=C1CCCN2N=C(SCC(=O)Nc3ccc(Br)cc3)SC2=N1,59.2% (active)
5,C#Cc1ccc(NC(=O)C2(C)CCN2C(=O)Cc2ccc(-c3ccccc3)cc2)cc1 (stereo not given),-14.6%
6,COc1cccc(-c2cnc3c(NC(C)=O)cc(-c4cccc(NC(C)=O)c4)cn23)c1,-4.77%
7,COc1cccc(CNc2nc3cc(-c4csc5ccccc45)sc3c(=O)n2C)c1,-4.94%
8,COc1ccc(-c2nc3cc(C)ccn3c2NC2CCCCC2)cc1SC1CCCCC1,-0.392%
9,COc1ccc(NC(=O)ON=C2c3ccccc3-c3ccccc32)cc1,-9.14%
10,CC(=O)Nc1cc(-c2ccccc2F)cn2c(-c3cccc(C(F)(F)F)c3)cnc12,-25.4%
11,COc1ccc(/C=C(\C#N)c2c[nH]c3ccccc23)cc1,52.1% (active)
12,CCC(=O)Nc1ccc(S(=O)(=O)Nc2c(NC)c3ccccc3oc2=O)cc1,-6.99%
13,O=C(Nc1cccc(-n2cnnn2)c1)c1cccnc1,1.28%
14,COc1ccc(C(c2nnnn2C2CCCC2)N2CCN(C/C=C/c3ccccc3)CC2)cc1 (stereo not given),16.8%
15,O=c1[nH]c(=O)n(Cc2ccco2)c2c1C(C(F)(F)F)(C(F)(F)F)N=C(c1ccco1)N2,51.3% (active)
16,N#CC(=C1CCCC1)c1nc(-c2ccc(Cl)cc2)cs1,3%
17,NC(c1csc(NC(=O)Nc2cccc(C(F)(F)F)c2)n1)C1CCCCC1 (stereo not given),-1.56%
18,CCc1nn(-c2cc(Oc3cccc4ccccc34)nc(-c3ccccc3)n2)c(N)c1C#N,53.3% (active)

row,SMILES,inhibition
1,CCCOc1ccc(F)cc1-c1cc(C(=O)NCc2ccc(F)cc2)[nH]n1,14.3%
2,Cc1ccccc1OS(=O)(=O)c1cccc([N+](=O)[O-])c1,-0.237%
3,CCN(CC)S(=O)(=O)c1ccc2c3c(cccc13)C(=O)S2,-0.161%
4,COc1ccc(-c2nn(-c3ccccc3)cc2C(=O)Nc2nccs2)cc1OC,52.9% (active)
5,CC(CN1CCOCC1)OC(=O)c1ccc(Cl)cc1Cl (stereo not given),4.38%
6,Cc1cc(C)cc(C(=O)NCCN2CCOCC2)c1,-5.07%
7,CC1(C(=O)Nc2cccc3cccnc23)CCN1C(=O)CCC1CCCC1 (stereo not given),-1.65%
8,O=C1C=C(NS(=O)(=O)c2ccccc2)C(=O)c2ccccc21,5.11%
9,COC(=O)c1ccc(NCC(=O)c2ccccc2)cc1,3.71%
10,COc1cccc(-c2cnc(OC(C)(C)C)nc2OC(C)(C)C)c1,-0.006%
11,Cc1ccc(CNC(=O)c2ccc3c(c2)S(=O)(=O)c2ccccc2C3=O)cc1,5.37%
12,O=C(CSCc1ccc(Br)cc1)Nc1ccc(S(=O)(=O)N2CCCCCC2)cc1,-7.79%
13,Cc1cc(Cl)ccc1-c1nc(NCCN(C)C)nc2ccsc12,-1.21%
14,CCOc1ccc(CCN2C(=S)N([C@@H](CC(C)C)CN3CCC[C@@H]3CN3C(=S)NC[C@@H]3Cc3ccc(O)cc3)C[C@@H]2CC(C)C)cc1,12.9%
15,CN(C(=O)CN1CCN(c2cc(-c3ccc(OCc4ccccc4)cc3)ncn2)CC1)c1ccccc1,-17.3%
16,NC(Cc1ccccc1)c1csc(Nc2cc(Oc3ccccc3)ncn2)n1 (stereo not given),-3.02%
17,CCOC1=C2[C@H]([C@H]3C(=O)N(c4ccccc4)C(=O)[C@H]3C1)[C@@H](c1ccccc1)N(S(=O)(=O)c1ccc(C)cc1)[C@H]2c1ccccc1,6.5%
